# Screens (PubChem)
# NPC1 prom act: qHTS Assay for NPC1 Promoter Activators; AID 485313, 2010; Huh7 NPC1 promoter luciferase reporter, 24 h; Potency, µM (top dose mostly 9.22 µM), for the others: at the highest dose activation, actives largely listed as activators; 320,000 compounds, 2.4% hits; also: % of control where 0% means no effect; nearly all actives have a fitted effect of over 60% in size
#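 Compounds in DMSO were transferred onto Huh7 NPC1-luciferase reporter cells pre-incubated 2 h; after 24 h at 37 °C, Amplite reagent was dispensed and luminescence recorded 10 min later.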
# FLuc modulator: qHTS profiling assay for firefly luciferase inhibitor/activator using purifed enzyme and Km concentrations of substrates (counterscreen for miR-21 project); Luciferin 4-monooxygenase (Photinus pyralis), P08659; purified FLuc, Km substrates, luminescence inhibition; Potency, µM (highest dose often 57.5 µM), for the others: top-dose activity change, negative = inhibition, actives largely listed as inhibitors; 360,000 compounds, 6.9% hits; AID 588342, 2011;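 also: plate controls were vehicle for no effect and reference inhibitor for full effect; nearly all actives have a fitted effect of over 55% in size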
# Target sequence (P08659 whole entry, looked up): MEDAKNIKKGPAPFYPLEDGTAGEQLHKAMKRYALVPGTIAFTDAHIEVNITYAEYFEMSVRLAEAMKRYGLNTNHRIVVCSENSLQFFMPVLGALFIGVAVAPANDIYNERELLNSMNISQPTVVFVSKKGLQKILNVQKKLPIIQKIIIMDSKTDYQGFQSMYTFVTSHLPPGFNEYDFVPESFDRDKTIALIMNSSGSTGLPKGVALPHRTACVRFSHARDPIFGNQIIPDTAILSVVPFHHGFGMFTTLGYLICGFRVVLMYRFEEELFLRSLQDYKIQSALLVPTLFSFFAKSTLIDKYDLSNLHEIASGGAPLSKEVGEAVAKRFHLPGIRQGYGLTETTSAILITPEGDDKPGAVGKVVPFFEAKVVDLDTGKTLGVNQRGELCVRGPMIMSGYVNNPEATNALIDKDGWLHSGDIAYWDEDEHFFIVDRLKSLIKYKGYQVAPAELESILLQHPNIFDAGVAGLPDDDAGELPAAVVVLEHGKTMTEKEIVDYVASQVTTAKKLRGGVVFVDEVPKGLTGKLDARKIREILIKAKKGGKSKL
#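 Biochemical qHTS of compounds, final roughly 60 µM downward over six points, against 10 nM purified firefly luciferase using Km concentrations of substrates (10 uM D-luciferin, 10 uM ATP) in Tris acetate pH 7.5 buffer; luminescence output.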
# SMN2 splice up: qHTS Assay for Enhancers of SMN2 Splice Variant Expression; HEK293 SMN2-luciferase splicing reporter, luminescence, 30-36 h; Potency, µM (highest dose often 46.1 µM), for inactives: at the top dose activity change, positive = activation, usual class: activators; 210,000 compounds, 2.8% hits; also: % of control where 0% means no effect; nearly all actives have a fitted effect of over 55% in size
#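 qHTS luciferase splicing reporter: luminescence rises when SMN2 exon 7 is included in transfected HEK293 cells. Compound exposure lasted 30-36 h at 37C, with 4.5 mM final sodium butyrate as control, followed by a ONE-Glo read.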
# Rab9 prom act: qHTS Assay for Rab9 Promoter Activators | Huh7 Rab9 promoter-luciferase reporter, luminescence, 24 h | Potency, µM (doses to about 9.22 µM), for the others: at the top dose activation, negative = inhibition, hits mostly activators | 320,000 compounds, 2.8% hits | AID 485297, 2010; also: % of control where 0% means no effect; nearly all actives have a fitted effect of over 60% in size
#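 Luciferase signal after 10 min detection reagent at ambient indicates Rab9 promoter upregulation; stably transfected Huh7 cells were treated 24 h with compound in DMSO at 37 °C, 5% CO2.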
# ELG1 genotox: qHTS screen for small molecules that induce genotoxicity in human embryonic kidney (HEK293T) cells expressing luciferase-tagged ELG1; HEK293T ELG1-luciferase reporter, luminescence, 16 h; 330,000 compounds, 1.3% hits; AID 504466, 2011; Potency, µM (titrated, usually from 46 µM), for the others: at the top dose activity change, positive = activation, most hits filed as activators; also: % of control where 0% means no effect; nearly all actives have a fitted effect of over 60% in size
#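 Reporter readout depends on ELG1 protein level, which increases with genetic stress. After 16 hr compound exposure at 37 °C, luciferase activity was quantified using ONE-Glo.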
# p53 reactivation: qHTS assay for re-activators of p53 using a Luc reporter. H1299 p53-A138V BP100-luciferase reporter, luminescence, 24 h. Potency, µM (doses to about 92.2 µM), without a hit: at the highest dose activity change, positive = activation, hits mostly activators. 320,000 compounds, 0.063% hits. AID 504706, 2011; also: % of control where 0% means no effect; nearly all actives have a fitted effect of over 45% in size
#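 H1299 (p53-null), stable ts p53-A138V + BP100-Luc; 1000 cells/well, Opti-MEM/10% FBS; cpd 4 pt, 1:5; 24 h, 37 deg C, 5% CO2; detection reagent 10 min RT; luminescence.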
# * = called active by the depositor; u = inconclusive; x = not tested or not shown; [ ] = dose if it differs, or a comment. The list is not random: actives were taken first. Their share in the collection is about 7.3%. Calls follow the shape of the dose curve; as a rule, active = well fitted curve in the direction sought with a large enough effect; inconclusive = small, poorly fitted or top-dose-only effect, or another doubt; inactive = no such curve, though single readings can be large; an effect the other way counts as inactive or inconclusive. Potency is read from the fitted curve at half-maximal effect.
SMILES,NPC1 prom act,FLuc modulator,SMN2 splice up,Rab9 prom act,ELG1 genotox,p53 reactivation
CC(=O)c1ccc(N2CCN(c3ncnc4c3cnn4-c3cc(Cl)ccc3C)CC2)cc1,x,-3.9%,x,x,x,x
CSc1ccc(/C=C/C(=O)N2CCN(c3ccccn3)CC2)cc1,3.7%,13.5µM*,x,0.5%,3.1%,2.9%
CC(=O)c1cccc(NC(=O)Nc2cccs2)c1,14.6%,19µM*,15.1%,9.7%,-19.5%,8.7%
Cc1ccc(CNC(=O)Cn2c(=O)ccc3cc(S(=O)(=O)N4CCC(C)CC4)ccc32)cc1,x,-16.5%,x,x,x,x
O=C(Nc1ccc(Cl)cn1)c1ccc2c(Cl)c3c(nc2c1)CCC3,0.316µM*,0.19µM*,x,u,u,18.6%
Cc1cc(N2CCC(C)CC2)nc2cccc(O)c12,3.7%,23.9µM*,-24.2%,3.5%,8.3%,u
Cc1ccccc1C(=O)Nc1ccc2c(c1)CCCN2C(=O)c1cccs1,0.3%,-14.7%,x,21.2%,-7.2%,6.8%
Cc1cc(C=C2C(=O)CCCC2=O)c(C)n1-c1ccccc1,1.0%,16.9µM*,4.4%,-0.1%,1.8%,0.3%
COc1cccc(NC(=O)Nc2cccc(C)n2)c1,2.24µM*,5.36µM*,x,u,11.0%,9.3%
CC(C)c1ccc(OCc2nc(-c3ccccn3)no2)c(Br)c1,0.398µM*,0.953µM*,6.31µM*,0.447µM*,u,51.0%
CC(=O)N1CCc2cc(S(=O)(=O)NC(Cc3ccccc3)C(=O)Nc3ccc(C)cc3C)ccc21 (configuration not stated),x,-11.2%,-14.3%,x,x,x
NC(=O)c1ccsc1NC(=O)CSc1ccccc1F,u,21.3µM*,u,u,10µM*,u
O=C(COC(=O)CNC(=O)c1ccc(Br)cc1)Nc1nnc(-c2ccccc2)o1,1.5%,u,x,-4.0%,-2.1%,-6.2%
CN(C)C=Nc1ccc2nc3c(cc2c1)[nH]c1ccccc13,1.26µM*,1.35µM*,x,1.41µM*,u,13.2%
CC(=O)Oc1ccccc1/C=C/c1nc2ccccc2c(=O)o1,u,15.1µM*,x,u,1.3%,-9.3%
COc1cccc(NC(=O)c2sc(-n3nc(C)c(Cc4ccccc4Cl)c3C)nc2C)c1,x,-1.5%,x,x,x,x
COc1ccc(-c2nc(-c3cccs3)c(-c3cccs3)[nH]2)cc1O,1.2%,16.9µM*,27.4%,-2.4%,-14.6%,-0.3%
O=C(CSc1ccc(-c2nc3ccccc3[nH]2)cn1)Nc1ccc(S(=O)(=O)N2CCCC2)cc1,-4.4%,4.78µM*,18.9%,-2.2%,-0.8%,16.1%
CCc1nnc(NC(=O)c2ccc(-c3ccccc3F)o2)s1,24.6%,-14.2%,21.1%,24.9%,u,-1.8%
O=C(CSc1n[nH]c(-c2ccc(Br)cc2)n1)NC1CCCC1,x,x,x,x,-0.2%,3.5%
COc1ccc2nc(N(Cc3cccnc3)C(=O)c3ccc(Cl)cc3)sc2c1,x,-12.1%,x,x,x,x
Cc1ccc(C)c(-c2csc(Nc3ncccn3)n2)c1,15.2%,-1.1%,x,8.2%[1.84 µM],6.8%,4.6%
COc1ccc2c(c1)CC(C(=O)NCCN1CCN(c3cccc(C)c3C)CC1)CO2 (configuration not stated),x,-1.0%,x,x,x,x
Cn1c(=O)n(C)c2cc(NS(=O)(=O)c3ccc(F)cc3)c(NCc3ccccc3)cc21,x,16.9µM*,0.891µM*,x,x,x
COc1ccc(/C=C/C(=O)N(C(C)C)C(C)C)cc1Br,3.5%,-12.8%,6.9%,0.0%,u,8.1%
SMILES,NPC1 prom act,FLuc modulator,SMN2 splice up,Rab9 prom act,ELG1 genotox,p53 reactivation
Nc1ncnc2c1nc(Sc1ccc(Cl)cc1)n2[C@H]1O[C@@H]2COP(=O)(O)O[C@H]2[C@@H]1O,x,x,5.0%,x,x,x
C=C(C)Cn1c(SCC(=O)c2ccccc2)nc2sc3c(c2c1=O)CCCC3,x,-1.3%,5.62µM*,x,x,x
CCC(=O)Oc1ccc(C(=O)Nc2cccc(NC(=O)c3ccco3)c2)cc1,-0.5%,u,x,-2.2%,-9.1%,-0.6%
Cc1ccc(OCC(=O)N/N=C\c2cccs2)c([N+](=O)[O-])c1,13.8%,12µM*,1.7%,19.3%,8.7%,12.6%
Cc1ccc(S(=O)(=O)NCC(=O)OCC(=O)N(CCC#N)c2ccccc2)cc1,x,x,x,x,2.7%,5.1%
CCOC(=O)c1ccc(NCc2nc3ccccc3[nH]2)cc1,u,21.3µM*,2.7%,u,u,u
Cc1cc(C)c(C(=O)COC(=O)Cn2c(C)csc2=O)cc1C,5.5%,16.9µM*,x,-0.8%,10.6%,17.1%
Cc1ccc(N2NC(=O)/C(=C/c3ccc(-c4ccc(Cl)c(C(=O)O)c4)o3)C2=O)cc1,0.0%,10.7µM*,8.6%,-2.7%,-0.4%,2.7%
C/C(=N/Nc1nc(C)cc(=O)[nH]1)C(=O)O,x,x,-10.0%[9.22 µM],x,x,x
C=CCOc1ccc(/C=C2\SC(=S)N(NS(=O)(=O)c3ccc(C)cc3)C2=O)cc1,-3.5%,u,x,1.4%[1.84 µM],-0.9%,4.0%
COc1ccc(OCCNC(=O)c2ccccc2Cl)cc1,-0.2%,-6.4%,x,-2.0%,4.0%,7.2%
Cc1cc(C)cc(NC(=O)Nc2cccc(S(N)(=O)=O)c2)c1,2.3%,15.1µM*,x,1.4%,-0.2%,-5.2%
COc1ccccc1-c1sc2cc3c(cc2c1C#Cc1cncn1C)OCO3,x,x,x,x,-3.6%,-2.4%
CCC(CC)C(=O)Nc1cccc(C(=O)Nc2ccc3c(c2)OCO3)c1,27.0%,u,8.91µM*,18.5%,11.2%,u
COC(=O)c1cc(Cl)c(NC(=O)/C=C/c2ccc(Cl)cc2Cl)cc1OC,13.3%,-19.8%,-7.3%,0.2%,u,0.5%
CN(C(=O)c1ccc2c(Cl)c3c(nc2c1)CCC3)c1ccccc1,u,21.3µM*,x,u,u,24.7%
COc1ccc2oc(=O)cc(CN3CCN(c4ccccc4F)CC3)c2c1,x,-2.5%,2.7%,x,x,x
Cc1cc(C(=O)CN2CCCC(C)C2)c(C)n1-c1ccc(F)cc1 (configuration not stated),u,15.1µM*,17.8µM*,2.51µM*,u,u
CCOc1ccc(NC(=O)c2ccccc2OC)cc1,u,12µM*,u,u,u,u
O=C(NC1CCCC1)c1ccc(CSc2nc3cccnc3n2Cc2ccccc2F)cc1,x,-16.7%,x,x,x,x
O=[N+]([O-])c1cccc(/C=N/Nc2ccccn2)c1,u,3.01µM*,11.2µM*,3.98µM*,u,0.8%
CCc1ccc(NC(=O)COc2ccc3c(c2)OCO3)cc1,27.4%,26.9µM*,x,14.0%,u,22.0%
COc1ccc(/C=C/C(=O)N(C)C2CCCCC2)cc1Br,15.7%,23.9µM*,u,22.5%,u,3.0%
